From PubChem BioAssay
Hits are enriched below; roughly 7.4% of the tested compounds scored in any of these assays.
NIH3T3 tox – Cytotoxic Profiling in NIH 3T3 Cell Line of Diverse Libraries Using Quantitative High-Throughput Screening; Potency, µM (highest dose often 96.7 µM), usual class: inhibitors; NIH 3T3 viability, CellTiter-Glo ATP luminescence, 48-72 h; 4.3% of 94,000 active; note: nearly all actives have a fitted effect of over 55% in size
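Luminescent ATP readout (CellTiter-Glo, 10 min RT) after 48 or 72 hr compound exposure of NIH 3T3 cells seeded at 400 cells/well in 1536-well format; quantitative HTS.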
FLuc inh – Firefly luciferase inhibition profiling of diverse chemical library using quantitative high-throughput screening. Luciferin 4-monooxygenase (Photinus pyralis), P08659. purified P. pyralis luciferase, luminescence, biochemical. Potency, µM (doses to about 115 µM), hits mostly inhibitors. 2.5% of 76,000 active. AID 1347043, 2019; note: nearly all actives have a fitted effect of over 65% in size
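Cell-free enzyme assay, 10nM P. pyralis luciferase, luciferin and ATP each at 10uM. Inhibition profiled over a 6-point titration, read as luminescence.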
SNCA expr inhib – Primary qHTS assay for inhibitors of alpha-synuclein gene (SNCA) expression; 0.17% of 140,000 active; Potency, µM (highest dose often 57.2 µM), most hits filed as inhibitors; AID 1671194, 2021; HEK-293 SNCA-luciferase knock-in, luminescence, 24 h; note: nearly all actives have a fitted effect of over 45% in size
HEK cytotox – Cytotoxic Profiling in HEK 293 Cell Line of Diverse Libraries Using Quantitative High-Throughput Screening | Potency, µM (highest dose often 115 µM), hits mostly inhibitors | HEK 293 viability, ATP luminescence (CellTiter-Glo), 48-72 h | AID 1345083, 2018 | 6.6% of 94,000 active; note: nearly all actives have a fitted effect of over 60% in size
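Luminescence from cellular ATP, measured with CellTiter-Glo, indicates HEK 293 viability. Cells plated at 250 cells/well are treated with compound for 48 or 72 hr at 37 degree Celsius before reagent addition.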
HEK293 viab – GF-AFC viability counterscreen for inhibitors of alpha-synuclein gene (SNCA) expression; HEK-293-SNCA-luc viability, GF-AFC fluorescence, 24 h; Potency, µM (titrated, usually from 57.1 µM), actives largely listed as cytotoxic; 0.12% of 150,000 active; note: nearly all actives have a fitted effect of over 30% in size
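Cytotoxicity counterscreen: after 24 h compound treatment of genome-edited SNCA-luciferase HEK-293 cells, live-cell protease substrate GF-AFC read by fluorescence after 30 min; activity scaled between DMSO (0%) and medium-only (-100%), curves Hill-fitted.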
NPR1 antag – Natriuretic polypeptide receptor (hNpr1) antagonism - Primary qHTS; HEK293 hNpr1 GloSensor cGMP, ANP-stimulated luminescence; Potency, µM (doses to about 46.3 µM), usual class: inhibitors; 1.6% of 76,000 active; calls by dose curve; note: nearly all actives have a fitted effect of over 60% in size
Target sequence (P16066 whole entry, looked up): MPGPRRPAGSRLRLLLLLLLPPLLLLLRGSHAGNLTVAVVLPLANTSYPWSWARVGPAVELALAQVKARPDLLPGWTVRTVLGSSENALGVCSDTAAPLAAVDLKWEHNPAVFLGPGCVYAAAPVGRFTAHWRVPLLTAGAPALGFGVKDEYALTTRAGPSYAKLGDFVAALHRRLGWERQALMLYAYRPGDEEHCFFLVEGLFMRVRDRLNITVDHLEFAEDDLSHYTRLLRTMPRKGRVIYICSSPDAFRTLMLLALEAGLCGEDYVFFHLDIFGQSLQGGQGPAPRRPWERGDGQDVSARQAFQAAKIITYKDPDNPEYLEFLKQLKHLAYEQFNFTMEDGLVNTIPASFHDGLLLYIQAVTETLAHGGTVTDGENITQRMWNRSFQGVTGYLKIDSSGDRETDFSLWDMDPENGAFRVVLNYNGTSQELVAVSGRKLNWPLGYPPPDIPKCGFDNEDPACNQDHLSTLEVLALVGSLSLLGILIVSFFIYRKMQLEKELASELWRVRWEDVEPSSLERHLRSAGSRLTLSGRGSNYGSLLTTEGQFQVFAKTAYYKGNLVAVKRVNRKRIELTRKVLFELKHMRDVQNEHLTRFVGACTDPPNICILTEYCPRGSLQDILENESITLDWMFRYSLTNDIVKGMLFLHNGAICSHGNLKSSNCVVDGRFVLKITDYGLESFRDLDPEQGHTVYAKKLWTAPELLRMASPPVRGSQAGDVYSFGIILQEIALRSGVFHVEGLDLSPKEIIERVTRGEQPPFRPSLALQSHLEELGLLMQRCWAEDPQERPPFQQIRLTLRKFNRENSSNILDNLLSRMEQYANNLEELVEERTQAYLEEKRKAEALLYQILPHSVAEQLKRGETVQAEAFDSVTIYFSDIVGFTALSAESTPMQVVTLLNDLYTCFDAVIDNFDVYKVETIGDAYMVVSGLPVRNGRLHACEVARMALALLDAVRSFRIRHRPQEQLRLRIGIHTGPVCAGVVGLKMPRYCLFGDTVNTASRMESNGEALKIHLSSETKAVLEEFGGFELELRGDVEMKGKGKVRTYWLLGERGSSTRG
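HEK293 cells stably expressing human Npr1 and cGMP GloSensor pGS-40F, loaded 2 h with 2% GloSensor reagent, given compound 30 min at room temperature. Luminescence read before and 20 min after 0.1 nM hNppA.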
Each line names hits and unclear results; the compound was inactive in the other large screens. Unless noted, calls come from the whole dose curve; as a rule, active = well fitted curve in the direction sought with a large enough effect; inconclusive = small, poorly fitted or top-dose-only effect, or another doubt; inactive = no such curve, though single readings can be large; an effect the other way counts as inactive or inconclusive.

O=C(Nc1nc2c(s1)CCC2)C1CC(=O)N(c2n[nH]c3cccc(F)c23)C1 (stereo not given)	NIH3T3 tox inconclusive, SNCA expr inhib inconclusive, HEK cytotox 45µM
O=C(OCc1ccccc1)N1CCOCC12CCN(Cc1ccc(F)cc1)CC2	NIH3T3 tox inconclusive, HEK cytotox 71µM, HEK293 viab inconclusive
O=C(c1ccccc1)N1CCC2(C1)C(=NC1CCCCC1)NC(=O)N2c1cc(F)cc(F)c1 (stereo not given)	none (no result: FLuc inh, NPR1 antag)
CCn1cc(S(=O)(=O)NCC2Cn3cccc3C(=O)N2C)cn1 (stereo not given)	none
CCCS(=O)(=O)N1CCC(Oc2ccc(-c3noc(CC)n3)cc2)C1 (stereo not given)	HEK cytotox inconclusive
CCN1CCN(Cc2ccc(NC(=O)c3ccc(C)c(/C=C/c4cnc5[nH]ccc5c4OC)c3)cc2C(F)(F)F)CC1	HEK293 viab 23.8µM (no result: NIH3T3 tox, FLuc inh, SNCA expr inhib, HEK cytotox, NPR1 antag)
COc1ccc2[nH]c3c(c2c1)CCNC31CCN(Cc2ccc(F)c(F)c2)CC1	NIH3T3 tox 35.5µM, HEK cytotox inconclusive
C=CCN(Cc1cccc(OC)c1)C(=O)CCc1cccc(F)c1	NIH3T3 tox inconclusive, HEK cytotox inconclusive
CC(C)c1ccc(CC(=O)N2CCCc3ncc(C(=O)Nc4ccc5[nH]ccc5c4)cc32)cc1	NIH3T3 tox inconclusive, HEK cytotox 35µM, HEK293 viab inconclusive
CC(C)C(=O)N1CCCCCCN(C)C(=O)[C@@H]2CCC[C@@H]21	none
O=C(NC1CCCN(c2ccnc3ccnn23)C1)c1ccc(Cl)cc1 (stereo not given)	NIH3T3 tox inconclusive, HEK cytotox 39.8µM (no result: FLuc inh, NPR1 antag)
CCC1Oc2ccc(NS(=O)(=O)c3ccccc3)cc2CN(Cc2ccc(F)cc2)C1=O (stereo not given)	NIH3T3 tox inconclusive, HEK cytotox 35.5µM
CCc1nc(-c2ccc(OC3CCN(C(=O)c4sc(C)nc4C)C3)cc2)no1 (stereo not given)	NIH3T3 tox inconclusive, HEK cytotox 44.7µM
Cc1cc(C(=O)N2CCCCCCNC(=O)[C@@H]3C[C@@H](c4nc(Cc5ccccc5)no4)C[C@@H]32)nn1C	none
COCCN(Cc1nccs1)C(=O)c1oc2ccc(C)cc2c1C	NIH3T3 tox inconclusive, HEK cytotox inconclusive
C=CCO[C@@H]1CCN2C(=O)c3cc(-c4ccccc4)ccc3NC(=O)[C@H]12	none
CC1=C(C(=O)Nc2ccccc2)C(c2cc(C)ccc2C)N2C(CC(=O)N3CCCC3)=CSC2=N1 (stereo not given)	NIH3T3 tox inconclusive, HEK cytotox 31.6µM, NPR1 antag inconclusive
O=C(CN1C(=O)NC2(CCOCC2)C1=O)Nc1ccc2c(c1)OCO2	none
COc1ccc(-c2cc3c(ccn3C)c(C(=O)NCCc3cnc[nH]3)n2)cn1	NIH3T3 tox 25µM, HEK cytotox inconclusive
COc1ccc2[nH]c3c(c2c1)CCNC31CCN(C(=O)c2ccc(C)s2)CC1	NIH3T3 tox inconclusive, HEK cytotox 11µM
COc1ccc(S(=O)(=O)NCCNc2cc(C)nc3ccnn23)cc1	none
COc1ccc(C2Cn3nnc(-c4nc(C)no4)c3CO2)cc1 (stereo not given)	none
COc1ccc(-c2cn3nc(N4CCCC(C(=O)NCc5ccccc5Cl)C4)sc3n2)cc1 (stereo not given)	none (no result: NIH3T3 tox, FLuc inh, HEK cytotox, NPR1 antag)
Cc1ccccc1N(C)C1CN(C(=O)c2ccccn2)C1	NIH3T3 tox inconclusive, HEK cytotox 79.4µM (no result: FLuc inh, NPR1 antag)
